The compounds below were run on WHIM30 (cells of a triple-negative basal-like breast cancer xenograft) (assay: cell viability of combination (% of vehicle); higher = less cytotoxic). Conditions: 1 µM; 72 h; partner dose: 10 nM.
Description: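 PDX cells were treated for 72 h with each drug at 1 µM plus carfilzomib (10 nM; 100 nM for WHIM2). Luciferase viability is expressed as percent of vehicle.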

SMILES	cell viability of combination
Cc1cn(-c2cc(NC(=O)c3ccc(C)c(Nc4nccc(-c5cccnc5)n4)c3)cc(C(F)(F)F)c2)cn1 [Nilotinib(AMN-107)] + CC(C)C[C@H](NC(=O)[C@H](CCc1ccccc1)NC(=O)CN1CCOCC1)C(=O)N[C@@H](Cc1ccccc1)C(=O)N[C@@H](CC(C)C)C(=O)[C@@]1(C)CO1 [Carfilzomib]	22.2
CC(O)C(=O)O.CCOc1ccc2nc3cc(N)ccc3c(N)c2c1.O [Ethacridine lactate monohydrate] + CC(C)C[C@H](NC(=O)[C@H](CCc1ccccc1)NC(=O)CN1CCOCC1)C(=O)N[C@@H](Cc1ccccc1)C(=O)N[C@@H](CC(C)C)C(=O)[C@@]1(C)CO1 [Carfilzomib]	15.2
CO[C@H]1C[C@@H]2CC[C@@H](C)[C@@](O)(O2)C(=O)C(=O)N2CCCC[C@H]2C(=O)O[C@H]([C@H](C)C[C@@H]2CC[C@@H](OC(=O)C(C)(CO)CO)[C@H](OC)C2)CC(=O)[C@H](C)/C=C(\C)[C@@H](O)[C@@H](OC)C(=O)[C@H](C)C[C@H](C)/C=C/C=C/C=C/1C [Temsirolimus] + CC(C)C[C@H](NC(=O)[C@H](CCc1ccccc1)NC(=O)CN1CCOCC1)C(=O)N[C@@H](Cc1ccccc1)C(=O)N[C@@H](CC(C)C)C(=O)[C@@]1(C)CO1 [Carfilzomib]	23.9
CCCCc1oc2ccc(NS(C)(=O)=O)cc2c1C(=O)c1ccc(OCCCN(CCCC)CCCC)cc1.Cl [Dronedarone HCl] + CC(C)C[C@H](NC(=O)[C@H](CCc1ccccc1)NC(=O)CN1CCOCC1)C(=O)N[C@@H](Cc1ccccc1)C(=O)N[C@@H](CC(C)C)C(=O)[C@@]1(C)CO1 [Carfilzomib]	12.7
O=C(O)c1cc(O)c(O)c(O)c1 [Gallic acid] + CC(C)C[C@H](NC(=O)[C@H](CCc1ccccc1)NC(=O)CN1CCOCC1)C(=O)N[C@@H](Cc1ccccc1)C(=O)N[C@@H](CC(C)C)C(=O)[C@@]1(C)CO1 [Carfilzomib]	16.3
CN(C)c1ccc(O)c2c1CC1CC3C(N(C)C)C(=O)C(C(N)=O)=C(O)C3(O)C(=O)C1=C2O.Cl (stereo not given) [Minocycline HCl] + CC(C)C[C@H](NC(=O)[C@H](CCc1ccccc1)NC(=O)CN1CCOCC1)C(=O)N[C@@H](Cc1ccccc1)C(=O)N[C@@H](CC(C)C)C(=O)[C@@]1(C)CO1 [Carfilzomib]	26.4
O=C(O)CO.[NH2-].[NH2-].[Pt+2] [Nedaplatin] + CC(C)C[C@H](NC(=O)[C@H](CCc1ccccc1)NC(=O)CN1CCOCC1)C(=O)N[C@@H](Cc1ccccc1)C(=O)N[C@@H](CC(C)C)C(=O)[C@@]1(C)CO1 [Carfilzomib]	16.4
CCN(CC)CCNC(=O)c1c(C)[nH]c(C=C2C(=O)Nc3ccc(F)cc32)c1C [Sunitinib] + CC(C)C[C@H](NC(=O)[C@H](CCc1ccccc1)NC(=O)CN1CCOCC1)C(=O)N[C@@H](Cc1ccccc1)C(=O)N[C@@H](CC(C)C)C(=O)[C@@]1(C)CO1 [Carfilzomib]	33.2
CN(C(=O)CN(CCO)CC(=O)N(C)C(C)(C)Cc1ccccc1)C(C)(C)Cc1ccccc1 [Oxethazaine] + CC(C)C[C@H](NC(=O)[C@H](CCc1ccccc1)NC(=O)CN1CCOCC1)C(=O)N[C@@H](Cc1ccccc1)C(=O)N[C@@H](CC(C)C)C(=O)[C@@]1(C)CO1 [Carfilzomib]	20.8
CN(C)CC=CC(=O)Nc1cc2c(Nc3ccc(F)c(Cl)c3)ncnc2cc1OC1CCOC1 (stereo not given) [Afatinib (BIBW2992)] + CC(C)C[C@H](NC(=O)[C@H](CCc1ccccc1)NC(=O)CN1CCOCC1)C(=O)N[C@@H](Cc1ccccc1)C(=O)N[C@@H](CC(C)C)C(=O)[C@@]1(C)CO1 [Carfilzomib]	12.3
CC(C)Nc1cc(-c2c[nH]c(C(=O)NC(CO)c3cccc(Cl)c3)c2)c(Cl)cn1 (stereo not given) + CC(C)C[C@H](NC(=O)[C@H](CCc1ccccc1)NC(=O)CN1CCOCC1)C(=O)N[C@@H](Cc1ccccc1)C(=O)N[C@@H](CC(C)C)C(=O)[C@@]1(C)CO1 [Carfilzomib]	21.7
C=C1C(=CC=C2CCCC3(C)C2CCC3C(C)CCCC(C)C)CC(O)CC1O (stereo not given) [Alfacalcidol] + CC(C)C[C@H](NC(=O)[C@H](CCc1ccccc1)NC(=O)CN1CCOCC1)C(=O)N[C@@H](Cc1ccccc1)C(=O)N[C@@H](CC(C)C)C(=O)[C@@]1(C)CO1 [Carfilzomib]	16.6
CC(C)(C)c1ccc(C(O)CCCN2CCC(C(O)(c3ccccc3)c3ccccc3)CC2)cc1 (stereo not given) [Terfenadine] + CC(C)C[C@H](NC(=O)[C@H](CCc1ccccc1)NC(=O)CN1CCOCC1)C(=O)N[C@@H](Cc1ccccc1)C(=O)N[C@@H](CC(C)C)C(=O)[C@@]1(C)CO1 [Carfilzomib]	15.5
Nc1ccn(C2OC(CO)C(O)C2O)c(=O)n1 (stereo not given) [Cytarabine] + CC(C)C[C@H](NC(=O)[C@H](CCc1ccccc1)NC(=O)CN1CCOCC1)C(=O)N[C@@H](Cc1ccccc1)C(=O)N[C@@H](CC(C)C)C(=O)[C@@]1(C)CO1 [Carfilzomib]	19.3
Cl.O.O=C1Cc2cc(CCN3CCN(c4nsc5ccccc45)CC3)c(Cl)cc2N1 [Ziprasidone hydrochloride monohydrate] + CC(C)C[C@H](NC(=O)[C@H](CCc1ccccc1)NC(=O)CN1CCOCC1)C(=O)N[C@@H](Cc1ccccc1)C(=O)N[C@@H](CC(C)C)C(=O)[C@@]1(C)CO1 [Carfilzomib]	22.5
CN(C)c1ccc(C(=C2C=CC(=[N+](C)C)C=C2)c2ccc(N(C)C)cc2)cc1.[Cl-] [Crystal Violet] + CC(C)C[C@H](NC(=O)[C@H](CCc1ccccc1)NC(=O)CN1CCOCC1)C(=O)N[C@@H](Cc1ccccc1)C(=O)N[C@@H](CC(C)C)C(=O)[C@@]1(C)CO1 [Carfilzomib]	6
CO[C@@]12[C@H](COC(N)=O)C3=C(C(=O)C(C)=C(N)C3=O)N1C[C@@H]1N[C@@H]12 [Mitomycin C] + CC(C)C[C@H](NC(=O)[C@H](CCc1ccccc1)NC(=O)CN1CCOCC1)C(=O)N[C@@H](Cc1ccccc1)C(=O)N[C@@H](CC(C)C)C(=O)[C@@]1(C)CO1 [Carfilzomib]	23.5
Br.Cc1ccc(Sc2ccccc2N2CCNCC2)c(C)c1 + CC(C)C[C@H](NC(=O)[C@H](CCc1ccccc1)NC(=O)CN1CCOCC1)C(=O)N[C@@H](Cc1ccccc1)C(=O)N[C@@H](CC(C)C)C(=O)[C@@]1(C)CO1 [Carfilzomib]	15.7
COc1ccccc1OCCNCC(O)COc1cccc2[nH]c3ccccc3c12 (stereo not given) [Carvedilol] + CC(C)C[C@H](NC(=O)[C@H](CCc1ccccc1)NC(=O)CN1CCOCC1)C(=O)N[C@@H](Cc1ccccc1)C(=O)N[C@@H](CC(C)C)C(=O)[C@@]1(C)CO1 [Carfilzomib]	20.7
CSc1ccc2c(c1)N(CCC1CCCCN1C)c1ccccc1S2.Cl (stereo not given) [Thioridazine HCl] + CC(C)C[C@H](NC(=O)[C@H](CCc1ccccc1)NC(=O)CN1CCOCC1)C(=O)N[C@@H](Cc1ccccc1)C(=O)N[C@@H](CC(C)C)C(=O)[C@@]1(C)CO1 [Carfilzomib]	17.7

— the supplement of paper PMC6992640
